# From PubChem BioAssay AID1159580 (chemical genetic matrix, 2015)
# “And” between values parts separate entries of the source, which are not always exact repeats. Equal values may be shown once. Hit rate of the full screen: of about 5,500 compounds, about 2,000 (36%) were called active. About 18% were inconclusive and are not listed. Rule as the data show it: active = normalized growth mostly below about 0.91 (no sharp cut-off); inconclusive = no clear call, values can overlap the other calls; inactive = mostly above about 0.92. This is one part of the list.
# Test: chemical genetic growth profiling, strain panel (AID 1159580);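 also: tested at 20 µM; growth read once vehicle control cultures reached saturation at 30 °C; 1 = growth at the plate median or of vehicle wells; lower values mean less growth of the strain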
# Settings: S. cerevisiae deletion strains, growth OD
smiles,measurement,setting,value
COc1ccc(C[C@H]2NC[C@H](O)[C@H]2OC(C)=O)cc1,normalized growth,"locus YAL013W, strain DEP1, stronger effect = lower value",0.0582 (active)
same,normalized growth,"locus YAL021C, strain ccr4, stronger effect = lower value",0.397 (active)
same,normalized growth,"locus YAL026C, strain drs2, stronger effect = lower value",0.762 (active)
same,normalized growth,"locus YAL030W, strain snc1, stronger effect = lower value",0.713 (active)
same,normalized growth,"locus YBL061C, strain skt5, stronger effect = lower value",0.803 (active)
same,normalized growth,"locus YBR009C, strain hhf1, stronger effect = lower value",0.516 (active)
same,normalized growth,"locus YBR021W, strain FUR4, stronger effect = lower value",1.05 (inactive)
same,normalized growth,"locus YBR023C, strain chs3, stronger effect = lower value",0.823 (active)
same,normalized growth,"locus YBR171W, strain sec66, stronger effect = lower value",1 (inactive)
same,normalized growth,"locus YBR229C, strain ROT2, stronger effect = lower value",1.01 (inactive)
same,normalized growth,"locus YBR231C, strain swc5, stronger effect = lower value",0.648 (active)
same,normalized growth,"locus YBR279W, strain paf1, stronger effect = lower value",0.869 (active)
same,normalized growth,"locus YCL011C, strain gbp2, stronger effect = lower value",0.659 (active)
same,normalized growth,"locus YCL016C, strain dcc1, stronger effect = lower value",0.791 (active)
same,normalized growth,"locus YCL029C, strain bik1, stronger effect = lower value",0.961 (inactive)
same,normalized growth,"locus YCL069W, strain vba3, stronger effect = lower value",0.904 (active)
same,normalized growth,"locus YCR088W, strain abp1, stronger effect = lower value",0.835 (active)
same,normalized growth,"locus YDL005C, strain med2, stronger effect = lower value",0.122 (active)
same,normalized growth,"locus YDL035C, strain GPR1, stronger effect = lower value",0.222 (active)
same,normalized growth,"locus YDL040C, strain nat1, stronger effect = lower value",1 (inactive)
same,normalized growth,"locus YDL074C, strain BRE1, stronger effect = lower value",0.242 (active)
same,normalized growth,"locus YDL101C, strain DUN1, stronger effect = lower value",0.306 (active)
same,normalized growth,"locus YDL134C, strain PPH21, stronger effect = lower value",0.533 (active)
same,normalized growth,"locus YDL185W, strain tfp1, stronger effect = lower value",0.993 (inactive)
same,normalized growth,"locus YDL192W, strain arf1, stronger effect = lower value",0.447 (active)
same,normalized growth,"locus YDR001C, strain nth1, stronger effect = lower value",0.964 (inactive)
same,normalized growth,"locus YDR069C, strain doa4, stronger effect = lower value",0.117 (active)
same,normalized growth,"locus YDR101C, strain arx1, stronger effect = lower value",0.874 (active)
same,normalized growth,"locus YDR137W, strain rgp1, stronger effect = lower value",0.942 (inactive)
same,normalized growth,"locus YDR150W, strain NUM1, stronger effect = lower value",0.656 (active)
same,normalized growth,"locus YDR159W, strain sac3, stronger effect = lower value",1.09 (inactive)
same,normalized growth,"locus YDR162C, strain NBP2, stronger effect = lower value",0.0621 (active)
same,normalized growth,"locus YDR195W, strain ref2",0.698 (active)
same,normalized growth,"locus YDR297W, strain sur2, stronger effect = lower value",0.838 (active)
same,normalized growth,"locus YDR318W, strain mcm21, stronger effect = lower value",0.7 (active)
same,normalized growth,"locus YDR334W, strain swr1, stronger effect = lower value",0.901 (active)
same,normalized growth,"locus YDR335W, strain msn5, stronger effect = lower value",0.927 (inactive)
same,normalized growth,"locus YDR388W, stronger effect = lower value",0.161 (active)
same,normalized growth,"locus YDR392W, strain spt3, stronger effect = lower value",0.622 (active)
same,normalized growth,"locus YDR502C, strain sam2, stronger effect = lower value",0.734 (active)
same,normalized growth,"locus YEL003W, strain gim4, stronger effect = lower value",0.984 (inactive)
same,normalized growth,"locus YEL037C, strain rad23, stronger effect = lower value",0.895 (active)
same,normalized growth,"locus YEL061C, strain CIN8 (second series), stronger effect = lower value",0.937 (inactive)
same,normalized growth,"locus YEL061C, strain CIN8, stronger effect = lower value",0.598 (active)
same,normalized growth,"locus YER015W, strain faa2, stronger effect = lower value",0.81 (active)
same,normalized growth,"locus YER016W, strain bim1, stronger effect = lower value",0.9 (active)
same,normalized growth,"locus YER110C, stronger effect = lower value",1 (inactive)
same,normalized growth,"locus YER111C, strain swi4, stronger effect = lower value",0.981 (inactive)
same,normalized growth,"locus YER155C, strain BEM2 (second series), stronger effect = lower value",0.938 (inactive)
same,normalized growth,"locus YER155C, strain BEM2, stronger effect = lower value",1.01 (inactive)
same,normalized growth,"locus YER167W, strain BCK2, stronger effect = lower value",0.704 (active)
same,normalized growth,"locus YFR010W, strain ubp6, stronger effect = lower value",0.104 (active)
same,normalized growth,"locus YGL078C, strain dbp3, stronger effect = lower value",0.981 (inactive)
same,normalized growth,"locus YGL086W, strain mad1, stronger effect = lower value",0.501 (active)
same,normalized growth,"locus YGL167C, strain pmr1, stronger effect = lower value",1.02 (inactive)
same,normalized growth,"locus YGL173C, strain kem1, stronger effect = lower value",0.885 (active)
same,normalized growth,"locus YGL227W, strain vid30, stronger effect = lower value",0.989 (inactive)
same,normalized growth,"locus YGL240W, strain doc1, stronger effect = lower value",0.994 (inactive)
same,normalized growth,"locus YGL248W, strain PDE1, stronger effect = lower value",0.298 (active)
same,normalized growth,"locus YGL253W, strain hxk2, stronger effect = lower value",0.575 (active)
same,normalized growth,"locus YGR078C, strain PAC10, stronger effect = lower value",0.523 (active)
same,normalized growth,"locus YGR135W, strain pre9, stronger effect = lower value",0.272 (active)
same,normalized growth,"locus YGR229C, strain SMI1, stronger effect = lower value",0.0868 (active)
same,normalized growth,"locus YGR252W, strain gcn5, stronger effect = lower value",0.68 (active)
same,normalized growth,"locus YHR013C, strain ard1, stronger effect = lower value",0.336 (active)
same,normalized growth,"locus YHR027C, strain rpn1, stronger effect = lower value",0.717 (active)
same,normalized growth,"locus YHR030C, strain SLT2, stronger effect = lower value",0.133 (active) and 0.945 (inactive)
same,normalized growth,"locus YHR079C, strain IRE1 (second series), stronger effect = lower value",0.916 (active)
same,normalized growth,"locus YHR079C, strain IRE1, stronger effect = lower value",0.921 (inactive)
same,normalized growth,"locus YHR094C, strain hxt1, stronger effect = lower value",1 (inactive)
same,normalized growth,"locus YHR129C, strain ARP1, stronger effect = lower value",0.831 (active)
same,normalized growth,"locus YHR142W, strain chs7, stronger effect = lower value",0.92 (inactive)
same,normalized growth,"locus YHR200W, strain rpn10, stronger effect = lower value",0.494 (active)
same,normalized growth,"locus YIL066C, strain RNR3, stronger effect = lower value",0.258 (active)
same,normalized growth,"locus YIL073C, strain SPO22, stronger effect = lower value",0.119 (active)
same,normalized growth,"locus YIL125W, strain kgd1, stronger effect = lower value",1.01 (inactive)
same,normalized growth,"locus YIR030C, strain dcg1, stronger effect = lower value",0.919 (active)
same,normalized growth,"locus YJL092W, strain hpr5, stronger effect = lower value",0.89 (active)
same,normalized growth,"locus YJL095W, strain BCK1 (second series), stronger effect = lower value",0.84 (active)
same,normalized growth,"locus YJL095W, strain BCK1, stronger effect = lower value",0.596 (active) and 0.961 (inactive)
same,normalized growth,"locus YJL115W, strain asf1, stronger effect = lower value",1.02 (inactive)
same,normalized growth,"locus YJL129C, strain trk1, stronger effect = lower value",0.479 (active)
same,normalized growth,"locus YJL134W, strain LCB3, stronger effect = lower value",1.02 (inactive)
same,normalized growth,"locus YJL154C, strain vps35, stronger effect = lower value",1.01 (inactive)
same,normalized growth,"locus YJL164C, strain tpk1, stronger effect = lower value",0.622 (active)
same,normalized growth,"locus YJL166W, strain qcr8, stronger effect = lower value",0.622 (active)
same,normalized growth,"locus YJL168C, strain set2, stronger effect = lower value",1.01 (inactive)
same,normalized growth,"locus YJL187C, strain SWE1 (second series), stronger effect = lower value",0.32 (active)
same,normalized growth,"locus YJR043C, strain POL32, stronger effect = lower value",0.524 (active)
same,normalized growth,"locus YJR066W, strain TOR1, stronger effect = lower value",0.911 (inactive)
same,normalized growth,"locus YJR075W, strain HOC1, stronger effect = lower value",0.174 (active)
